Screens (PubChem)
Sampled rows, rich in hits. Any-hit rate of the full collection: about 21%.
NS1 function inh = inhibitors of influenza NS1 protein function | Potency, µM (doses to about 46.1 µM) | 270,000 compounds, 0.4% hits; calls by dose curve; further: actives are rising curves; nearly all actives have a fitted effect of over 50% in size
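Recovery from NS1-induced slow growth read by OD600 in budding yeast switched to galactose assay medium (pH 6.0, -URA) at 1:100 dilution. Compound 23 nl per well; the matching strain lacking NS1 serves as control.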
Pf growth 48h = P. falciparum growth inhibition at 48 hours (one generation) | P. falciparum luciferase growth in erythrocytes, 48 h | Potency, µM (titrated, usually from 28.7 µM), most hits filed as inhibitors | 310,000 compounds, 5.9% hits | AID 504832
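Parasite viability was followed by luminescence of a genomically integrated firefly luciferase. Cultures held 0.1% parasitemia at 2% hematocrit (final), incubated under 5% CO2 at 37 C.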
FBPA Giardia inh = Giardia lamblia aldolase inhibition. purified Giardia FBPA. AID 2451. Potency, µM (top dose mostly 59.6 µM), actives largely listed as inhibitors. 290,000 compounds, 0.71% hits; further: nearly all actives have a fitted effect of over 55% in size
Target sequence (A8B2U2 whole entry, looked up): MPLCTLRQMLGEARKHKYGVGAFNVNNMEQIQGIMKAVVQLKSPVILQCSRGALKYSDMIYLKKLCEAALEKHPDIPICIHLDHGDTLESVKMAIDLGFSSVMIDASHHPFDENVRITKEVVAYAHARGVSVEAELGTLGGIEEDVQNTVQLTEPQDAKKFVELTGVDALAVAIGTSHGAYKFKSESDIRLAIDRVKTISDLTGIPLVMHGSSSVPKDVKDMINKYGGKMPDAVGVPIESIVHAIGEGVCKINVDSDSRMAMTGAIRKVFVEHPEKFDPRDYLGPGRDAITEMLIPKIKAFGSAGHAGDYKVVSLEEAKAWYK
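40 nM FBPA preincubated 10 min at RT with compound (up to 57.5 uM final), then substrate plus GAPDH/TPI/NAD/arsenate coupling and diaphorase/resazurin added. Fluorescence read after 20 min at RT, 525/598 nm.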
Pf growth 96h = inhibits malaria parasite growth, 96 h | AID 504834 | 320,000 compounds, 6.9% hits | Potency, µM (series often up to 28.7 µM), actives largely listed as inhibitors | P. falciparum luciferase reporter growth, 96 h
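96 h incubation, 37 C, 5% CO2, of luciferase-reporter P. falciparum-infected RBCs (2% hematocrit, 0.05% parasitemia final) with test compounds; endpoint luminescence.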
Shiga inhibitor = inhibitors of Shiga toxin in Vero cells; Vero cells, Shiga toxin protein synthesis inhibition reporter; inhibition, % at 38.7 µM; 290,000 compounds, 9.2% hits; in the data active means inhibition mostly above about 28%, no sharp cut-off; inactive means mostly below about 43%
CHX counter = counter-screen for Shiga toxin inhibitors: cycloheximide protein synthesis inhibition | cell reporter, cycloheximide protein synthesis inhibition counterscreen | max response, % | 300,000 compounds, 12% hits | AID 2314; in the data active means max response mostly above about 13%, no sharp cut-off; inactive means mostly below about 14%; further: read at 38.3 µM for the half of the compounds with a filed dose
Numbers stand for hits; – = inactive; ? = inconclusive; · = no result given; [ ] = remark or other dose. Unless noted, the call rests on the fitted dose curve; in most records, active means well fitted curve in the direction sought with a large enough effect; inconclusive means small, poorly fitted or top-dose-only effect, or another doubt; inactive means no such curve, though single readings can be large; an effect the other way counts as inactive or inconclusive.

SMILES | NS1 function inh | Pf growth 48h | FBPA Giardia inh | Pf growth 96h | Shiga inhibitor | CHX counter
Cc1ccc(C2/C(=C(\O)c3cnn(-c4ccccc4)c3C)C(=O)C(=O)N2CCN(C)C)o1 (stereo unspecified) | – | ? | – | – | – | –
COc1ccc(NC(=O)C(Cc2cc(C)cc(C)c2)C(C)C(=O)O)cc1 (stereo unspecified) | – | – | – | ? | – | –
Cc1cc(C)cc(NC(=O)C(=O)NCC2CCCO2)c1 (stereo unspecified) | – | – | – | –[5.75 µM] | – | 25
CC(C)(C)C(=O)/C=C(N)/C=C/c1ccccc1 | – | – | – | – | – | 28
COc1cc2sc(NC(=O)c3ccco3)nc2cc1Cl | – | – | – | – | 102 | 45
Cc1csc(NC(=O)c2c(-c3c(F)cccc3Cl)noc2C)n1 | · | 12µM | · | ? | · | ·
COCCC1CCCCN1C(=O)c1cc(COc2cccc(C(C)=O)c2)on1 (stereo unspecified) | – | – | · | – | 76 | 34
CCOc1ccc(N2C(=O)CC(N3CCN(c4ccccc4OC)CC3)C2=O)cc1 (stereo unspecified) | – | 2.9µM | – | 2.6µM | – | –
CN(Cc1ccco1)C(=O)Cn1nc(-c2ccc(Cl)cc2)ccc1=O | · | – | – | – | – | –
O=C(Nc1ccc(C(=O)O)cc1)/C(=C\c1ccco1)NC(=O)c1ccccc1 | – | – | – | 9.28µM | – | –
Cc1cc(C(=O)CSc2nnc(-c3cccc(F)c3)n2N)c(C)n1Cc1ccc2c(c1)OCO2 | ? | 11.7µM | – | 16.5µM | – | –
C=CCN(c1nc(C)c(Br)c(OC)n1)S(=O)(=O)c1ccc(C)cc1 | – | – | – | ? | – | –
CC1(C)Cc2c(sc(NC(=O)c3ccc(S(=O)(=O)N4CCCCCC4)cc3)c2C#N)C(C)(C)N1 | – | ? | – | – | – | –
CCOc1ccc2nc(NC(=O)C3=NN(c4ccccc4)C(=O)CC3)sc2c1 | – | – | – | – | – | 30.1
Cc1cccc(/C(N)=N/OC(=O)CCC2CCCCC2)c1 | – | – | – | ? | – | –
CN(CC(=O)Nc1ccc(Cl)c(C(F)(F)F)c1)C(=O)c1cn2ccccc2n1 | · | – | · | – | · | ·
NNc1ccc(Cc2ccc(Cl)cc2Cl)nn1 | · | – | – | ? | – | –
COc1ccc(NC(=O)c2ccc(Br)o2)cc1 | – | – | – | – | 96 | 36
CCOC(=O)[C@H]1[C@H]2COc3cc(OC)ccc3[C@@H]2N2C(=O)CN(Cc3ccco3)C(=O)[C@@]12C | · | ? | · | – | · | ·
Cn1c(SCc2ccccc2)nnc1-c1ccc2c(c1)OCO2 | – | – | – | – | 75 | 49
O=C(CNS(=O)(=O)c1cccc2nsnc12)NCCc1ccccc1 | – | – | – | – | – | –
COCCCN1C(=O)c2ccc(C(=O)Nc3ccc(C)cc3C)cc2C1=O | – | –[0.00184 µM] | – | – | – | –
Cc1cccc(C(=O)n2c(=S)nc3ccccn32)c1 | – | · | – | – | 83 | 29
O=C(N/N=C/c1cccc(Oc2ccccc2)c1)c1ccccc1Br | – | ? | ? | – | – | –
CC(C)c1ccccc1NC(=O)c1ccccc1NC(=O)C1CCCCC1 | – | 12µM | – | – | – | –
SMILES | NS1 function inh | Pf growth 48h | FBPA Giardia inh | Pf growth 96h | Shiga inhibitor | CHX counter
COc1nc(-c2ccccc2)nnc1-c1ccccc1 | – | – | – | – | 85 | 41
Cc1c(C)c2ccc(OCc3ccc(C(=O)O)o3)c(C)c2oc1=O | – | – | – | · | 58 | 32
Cc1ccc(NC(=O)C2CCCN2C(=O)NC2CCCCC2)cc1F (stereo unspecified) | – | – | – | – | – | –
O=C(O)C1CC=CCC1C(=O)Nc1ccc(F)c(F)c1 (stereo unspecified) | – | – | – | · | – | –
Cc1c(C(=O)Nc2ccc(F)cc2)c2ccccn2c1CCc1ccncc1 | – | – | – | ? | – | –
CC(=O)C1=C(C)Nc2ncnn2C1c1ccccc1Cl (stereo unspecified) | – | – | – | 0.52µM | – | –
COc1ccccc1/C=C(\NC(=O)c1ccc(OC)c(OC)c1)C(=O)Nc1cccc([N+](=O)[O-])c1 | ? | – | – | – | – | –
N=c1oc2cc(O)ccc2cc1C(=O)Nc1ccc(F)cc1 | – | – | – | – | 42.5 | 27.2
Cc1cc(/C=C2\C(=N)N3N=C(CC(=O)N4CCOCC4)SC3=NC2=O)c(C)n1-c1ccccc1 | – | ? | · | ? | – | –
